# Glioma ERSR ind: ER stress response induction in glioma; U87-MG GRP78 promoter luciferase reporter, 16 h; Potency, µM, actives largely listed as activators; AID 602332; hit rate 0.02% among 420,000; active = well fitted activation curve with a large enough effect; also: series mostly up to about 76 µM; nearly all actives have a fitted effect of over 35% in size
#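 ERSR induction read as luciferase luminescence (Bright-Glo, 10 min at room temperature) in stably transfected human U87-MG glioma cells exposed to compounds for 16 h, using GRP78 as sensor.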
# D1 antag: human D1 dopamine receptor antagonism; AID 504652; HEK293 TREx D1 cells, calcium flux, dopamine EC80; hits give low values; activity change, negative = inhibition, % at 10 µM; hit rate 3.2% among 360,000; P21728; in the data active = activity change below about -30%
# Target sequence (P21728 whole entry, looked up): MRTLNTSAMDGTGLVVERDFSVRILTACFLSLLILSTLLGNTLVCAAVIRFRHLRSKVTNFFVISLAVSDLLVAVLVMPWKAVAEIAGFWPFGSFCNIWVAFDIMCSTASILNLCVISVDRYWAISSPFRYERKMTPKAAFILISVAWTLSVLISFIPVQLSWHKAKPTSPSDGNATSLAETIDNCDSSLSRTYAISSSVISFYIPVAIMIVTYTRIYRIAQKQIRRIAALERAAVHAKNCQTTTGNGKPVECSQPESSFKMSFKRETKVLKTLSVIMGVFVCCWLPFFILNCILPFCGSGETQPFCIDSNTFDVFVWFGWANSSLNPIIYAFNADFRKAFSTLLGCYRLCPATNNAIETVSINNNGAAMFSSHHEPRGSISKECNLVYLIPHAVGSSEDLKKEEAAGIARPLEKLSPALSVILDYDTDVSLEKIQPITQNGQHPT
#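 Cells carrying a force-coupled, tetracycline-inducible human D1 receptor report calcium flux. Each well gets a 10 s baseline, compound with 180 s monitoring, then an EC80 dopamine stimulus with a second 180 s kinetic read.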
# D1 ag: human D1 receptor agonism | P21728 | HEK293 T-REx D1 cells, calcium flux, agonist mode | activation, % at 2 µM | hit rate 1% among 360,000
#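 Agonism was scored from calcium flux recorded over 180 s (1 read/s) after pintool compound addition, following a 10-cycle baseline. Cells were inducible force-coupled HEK293 TREx D1, plated overnight at 30 C and loaded with no-wash calcium dye.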
# TRHR agonist: agonists of human TRH receptor; TRHR cells, calcium flux fluo-8, FDSS agonist mode; activation, % at 2 µM; hit rate 0.18% among 360,000; AID 493084
#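 TRHR-expressing cells loaded with fluo-8 calcium dye; 23 nL library compound pin-transferred, kinetic FDSS fluorescence (Ex 480/Em 530) recorded about 180 s for agonist-induced calcium release, before a 10 nM TRH EC20 addition for potentiator mode.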
# D1 PAM: potentiators of human D1 dopamine receptor. AID 504651. hit rate 0.036% among 360,000. HEK293 TREx D1 cells, calcium flux, dopamine EC20 potentiation. potentiation, % at 10 µM; in the data active = potentiation above about 30%
# TRHR PAM: allosteric enhancers of human TRH receptor. P34981. TRHR cells, fluo-8 calcium fluorescence, EC20 TRH enhancement. enhancement, % at 2 µM. AID 493056. hit rate 0.66% among 360,000; in the data active = enhancement above about 30%
#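 TRHR-expressing cells loaded with fluo-8 calcium dye were read kinetically (ex 480/em 530) during compound addition, then stimulated with an EC20 of TRH (10 nM final). Enhancement of the Gq-mediated intracellular calcium response was scored.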
# A number is an active result; - = inactive; ? = inconclusive; . = no result shown. Most compounds without a hit are left out; they make up all but 4% or so of the library. Rule as the data show it, unless noted: active = activation above about 30%; inactive = the rest.
SMILES,Glioma ERSR ind,D1 antag,D1 ag,TRHR agonist,D1 PAM,TRHR PAM
CCOC(=O)C1=C(c2ccccc2)N=c2s/c(=C\c3cccc(O)c3)c(=O)n2C1c1cccs1 (stereo unspecified),-,-,-,-,-,-
CCN(CC)c1cccc(OC2=NS(=O)(=O)c3ccccc32)c1,-,-,-,-,-,37.4
CC(C)(C)c1ccc(C(=O)NCCCN2CCN(CCCNC(=O)c3ccc(C(C)(C)C)cc3)CC2)cc1,-,-30,-,-,-,-
COc1ccccc1N1CCN(CCCCN2C(=O)CCC2=O)CC1,-,.,.,.,.,.
COc1ccc(OC)c(NC(=O)CCc2c(C)nc3c(c(C)nn3C(C)(C)C)c2C)c1,-,-41.6,-,-,-,-
CC(C)c1ccc(C2NC(=O)NC3=C2CCc2ccccc23)cc1 (stereo unspecified),-,-,-,-,-,-
COc1ccc(C(=O)CN2CCN(c3ccc(F)cc3)CC2)cc1,-,-,-,-,-,-
O=C(Nc1ccc2c(c1)OCCO2)C1CCN(C(=O)c2ccc([N+](=O)[O-])cc2)CC1,-,-31.2,-,-,-,-
Cc1ccc(S(=O)(=O)N2CCOC2CNC(=O)C(=O)NCCN(C)C)cc1 (stereo unspecified),-,-,-,-,-,37
Nc1nc(Nc2ccccc2F)sc1C(=O)c1ccccc1,?,-,34,-,-,-
CC1=C(C(=O)Nc2ccc(F)cc2F)C2(CCCCCC2)OC1=O,-,-,-,-,-,-
COc1ccc(C(=O)NC2CC2)cc1OC1CCN(Cc2ccc(Cl)cc2)CC1,-,-57.7,-,-,-,-
c1ccc(Oc2ccc(-c3ccnc4nc(N5CCOCC5)nn34)cc2)cc1,-,-,-,-,-,33
CCOC(=O)c1oc2ccc(S(=O)(=O)n3nc(-c4ccc(OC)cc4)cc3N)cc2c1C,-,-,-,-,-,-
N#C/C(=C\C1CC=CCC1)c1nc2ccccc2[nH]1 (stereo unspecified),-,-35.1,-,-,-,-
Cc1cc(NC(=O)CS(=O)(=O)c2cn(Cc3ccc(F)cc3)c3ccccc23)no1,-,-39,-,-,-,-
CC(C)(C)c1cc2cccnc2n1Cc1cccc(Cl)c1,-,-31,-,-,-,-
CC(CSC(=O)c1ccccc1)C(=O)N1CC(Sc2ccccc2)CC1C(=O)O (stereo unspecified),-,.,.,.,.,.
Cc1ccccc1OCCSc1nc2ccc(NC(=O)c3ccccc3)cc2s1,-,-33,-,-,-,-
COc1cc(C(O)c2nc(-c3cccs3)cs2)ccc1F (stereo unspecified),-,.,.,.,.,.
Cc1ccc(S(=O)(=O)n2c3ccc(F)cc3c3nc(C)sc32)cc1,.,-31.5,-,-,-,-
COCCCNC(=S)N1CCCN(c2nc3c(C)c(C)ccc3cc2C#N)CC1,-,-42,-,-,-,-
NS(=O)(=O)c1ccc(NC(=O)Nc2ccccc2)cc1,-,-,-,-,-,-
CCOc1ccccc1N(CC(=O)N(C)Cc1ccccc1)S(=O)(=O)c1ccccc1,-,-37,-,-,-,-
Cc1cc2nccc(/C=C/c3ccc(N(C)C)cc3)c2cc1C,-,.,.,.,.,.
SMILES,Glioma ERSR ind,D1 antag,D1 ag,TRHR agonist,D1 PAM,TRHR PAM
COc1ccc(N2C(=O)c3ccccc3NC2c2ccc(OC)c(COc3ccc(NC(C)=O)cc3)c2)cc1 (stereo unspecified),-,.,.,.,.,.
Cc1ccc(Nc2sc(C(=O)c3ccccc3)c(N)c2S(=O)(=O)c2ccccc2)c(C)c1,-,-,-,-,-,-
CCOC(=O)c1ccc(NC(=O)c2ccc(OC(C)C)c(OC)c2)cc1,-,-32.1,-,-,-,-
O=[N+]([O-])c1cnccc1Nc1ccccc1,-,-,-,-,-,-
COC(=O)Cc1ccc(NC(=S)N2CCC(Cc3ccccc3)CC2)cc1,-,-32,-,-,-,-
COc1ccc(-c2cc(C(F)(F)F)nc(NCc3ccccc3)n2)cc1,-,-,30.9,-,-,-
COc1cc(/C=C2\SC(=Nc3ccc(O)cc3)NC2=O)cc(OC)c1O,-,-,-,44,-,-
CCOC(=O)N1CCN(C(=O)COC(=O)Cc2ccc(OC)cc2)CC1,-,-,-,-,-,34
Fc1ccc(-c2cc(C(F)(F)C(F)F)[nH]n2)cc1,-,-47.5,64.4,-,-,-
COc1cc(OC)c2c(C)c(CC(=O)N3CCCCC3)c(=O)oc2c1,-,-,-,-,-,35
Cc1ccc(S(=O)(=O)N2[C@@H](c3cccc(Cl)c3)C(C(=O)O)=CC[C@H]2c2ccc(C(C)C)cc2)cc1,-,-35.1,-,-,-,-
CCn1cc(CN2CCOc3ccc(C(O)C4CCCCC4)cc3C2)c(C)n1 (stereo unspecified),-,.,.,.,.,.
CCOC(=O)C1CCCN(C(=O)c2cnn(-c3ncc4c(n3)-c3ccccc3CC4)c2C)C1 (stereo unspecified),-,.,.,.,.,.
O=[N+]([O-])c1ccc(Oc2ccc(S(=O)(=O)Nc3ccccc3)cc2)cc1,-,-,54.5,-,-,-
CCOC(=O)c1c(NC(=O)C(C)Sc2cn(CCNC(=O)c3c(F)cccc3F)c3ccccc23)sc2c1CCC2 (stereo unspecified),-,-,-,-,-,-
COc1ccc([N+](=O)[O-])cc1NC(=O)c1ccccc1SC,-,-43,-,-,-,-
Cc1ccc(NC(=O)CCC(=O)N2CCN(S(=O)(=O)c3ccc(C)cc3)CC2)cc1,-,-,-,-,-,-
Cc1ccncc1C(=O)O,-,.,.,.,.,.
CCc1nnc(NS(=O)(=O)c2ccc(NC(=S)NC(=O)c3ccc(OC)c(OC)c3)cc2)s1,-,-,-,-,-,-
COc1cc(C(=O)OCC(=O)c2ccccc2)cc2c1OCCO2,-,-,-,-,-,-
Cc1cccc(N(C2C=CS(=O)(=O)C2)S(=O)(=O)c2ccccc2)c1 (stereo unspecified),-,-59.5,-,-,-,-
C(=C\c1ccnc2ccccc12)/c1ccc(N2CCNCC2)cc1,-,.,.,.,.,.
Cc1cccc(-n2c(Cc3ccccc3)n[nH]c2=S)c1,-,-40,-,-,-,-
Cc1c(NC(=O)/C(C#N)=C/c2ccc(-c3cc(Cl)ccc3Cl)o2)c(=O)n(-c2ccccc2)n1C,-,-,-,-,-,33.7
Cc1cccc(N2C(=O)c3cccc4cccc(c34)C2=O)c1,-,-,-,-,-,-
O=C1C(Cl)=C(Nc2ccc(O)cc2)C(=O)c2ccccc21,-,-68.5,-,-,-,-

# High-throughput results as filed in PubChem BioAssay.
